Assay outcomes (PubChem)
Shown are actives, neighbours in structure and some others; about 4.2% of the full set was active somewhere.
Mito fusion act: mitochondrial division inhibition or fusion activation. 320,000 tested, 0.23% active. S. cerevisiae fusion-defective mutant growth rescue, CellTiterGlo 48 h. Potency, µM (titrated, usually from 46.1 µM), for the others: top-dose growth rescue (activation), most hits filed as activators. AID 485298; also: % of control where 0% means no effect; nearly all actives have a fitted effect of over 45% in size
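Temperature-sensitive fusion-defective S. cerevisiae (e.g. fzo1-1, mgm1-5) were grown with compound in YPEG medium (3% ethanol, 3% glycerol) for 48 hours at 37C. Growth rescue was measured as viability by CellTiterGlo luminescence after 10 minutes at ambient.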
SW480 rereplic: DNA re-replication induction in SW480 cells; SW480 DNA re-replication, Hoechst DNA content imaging, 48 h; Potency, µM (doses to about 46.1 µM), for inactives: at the top dose re-replication activation, most hits filed as activators; 340,000 tested, 1.8% active; AID 624297; also: % of control where 0% means no effect; nearly all actives have a fitted effect of over 55% in size
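250 cells/well; 23 nL cpd via pin tool; 48 hr, 37 C, 5% CO2; Hoechst 40 min; imager read of total nuclear intensity, ex 405/em 500-530 nm.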
A-T KAP1 phos: candidate therapy for ataxia-telangiectasia; 320,000 tested, 0.19% active; F2112 A-T fibroblasts, KAP-1 phosphorylation AlphaLISA; neocarzinostatin DNA damage 30 min before lysis; Potency, µM (highest dose often 57.5 µM), for the others: top-dose activation, usual class: activators; AID 485349; also: % of control where 0% means no effect; nearly all actives have a fitted effect of over 45% in size
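hTERT-immortalized A-T patient fibroblasts (F2112), 500 cells/well in OPTI-MEM, 1% FBS, got compounds for 60 min, then NCS for 30 min at 37C. Lysates were then assayed for phospho-KAP-1 by AlphaLISA (anti-pKAP1 donor, anti-KAP1 acceptor beads), 6 hr at 25C.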
MCF10A rereplic: DNA re-replication induction in MCF 10a cells; MCF 10A DNA re-replication, Hoechst nuclear intensity, 48 h; Potency, µM (top dose mostly 46.1 µM), without a hit: at the highest dose activity, positive = re-replication, most hits filed as activators; 350,000 tested, 2.9% active; AID 624296; also: % of control where 0% means no effect; nearly all actives have a fitted effect of over 50% in size
a7 integrin act: integrin-mediated muscular dystrophy alleviation activation; Potency, µM (titrated, usually from 38.3 µM), without a hit: top-dose activation, actives largely listed as activators; 350,000 tested, 0.064% active; alpha7betagal myoblasts, beta-gal FDG fluorescence, 48 h;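 also: 100% = response of the positive control SU9516; nearly all actives have a fitted effect of over 60% in size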
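Alpha7betagal+/- myoblasts (passage 13) were plated 16-24 hr, then exposed to compounds (1:260 dilution of DMSO stock) for 48 hours at 37C. After MPER lysis, β-galactosidase reporter activity was read as FDG fluorescence (ex 480/em 540) after 30 minutes.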
Numbers without * were called inactive; u = inconclusive; x = no result shown; [ ] = another dose, or the depositor's remark. Calls follow the shape of the dose curve; as a rule, active = well fitted activation curve with a large enough effect; inconclusive = small, poorly fitted or top-dose-only effect; inactive = no such curve, though single readings can be large or run the other way. Potency is read from the fitted curve at half-maximal effect.

SMILES	Mito fusion act	SW480 rereplic	A-T KAP1 phos	MCF10A rereplic	a7 integrin act
NC(N)=NC[C@@H]1COC2(CCCCC2)O1	x	-3%[20.6 µM]	x	2%[20.6 µM]	x
CC(=O)N1CCC2(CC1)C/C(=N\NC(=S)Nc1ccc(C)cc1)c1cc(O)ccc1O2	-11%	28%	1%	23µM*	10%
CCOc1ccc(/C=C2/Sc3ccc(C(=O)N4CCN(C(=O)c5ccco5)CC4)cc3N(C)C2=O)cc1OC	-4%	x	-2%	x	x
COc1ccc(C2CC(c3ccccc3)=NN2S(=O)(=O)c2ccccc2)cc1 (stereo not given)	-1%	u	-5%	20%	-20%
COc1ccc2[nH]c(C)c(CCNC(=S)Nc3ccc(C)cc3)c2c1	7%	u	-6%	-1%	0%
Cc1cc(C)c(C(N)=O)c(SCC(=O)c2cc(C)n(-c3cc(C)on3)c2C)n1	x	u	u	21µM*	-10%
COc1ccc(NC(=O)C[C@H]2C(=O)N(c3ccccc3)C[C@@H]2CSC)cc1	x	x	x	x	1%
CCc1nnc(NC(=O)CSc2nnc(-c3ccco3)n2CCOC)s1	5.6µM*	-7%	-5%	1%	-7%
O=C(c1coc(=O)c(Br)c1)N1CCCc2ccccc21	-4%	1%	-8%	15µM*	-17%
CCOc1cc(CNCc2ccccc2)ccc1OCc1ccc(Cl)cc1	-37%	15µM*	u	u	-65%
O=C(CN1CCc2ccccc2C1)Nc1ccccc1N1CCCCCC1	15%	u	11%	13µM*	-70%
O=C(O)c1ccc(OCc2cn3ccccc3n2)cc1	9%	7%	8%	18%	u
COc1ccccc1NC(=O)COC(=O)c1ccccc1OCC(=O)Nc1ccc(SC(F)F)cc1	-8%	-1%	5%	-34%	16%
CN1CCC(Oc2ccccc2Sc2ccc(C(F)(F)F)cc2)CC1	-19%	u	-11%	8.2µM*	-11%
C/C(=N\NC(=O)c1cccc(Cl)c1)C1C(=O)c2ccccc2C1=O	u	3.7µM*	-12%	u	11%
COc1ccc2nc(NC(=O)c3ccc(F)cc3)sc2c1	-3%	1%	2%	1%	30%
CC(=C/C(=O)O)/C=C/c1ccc(Cl)o1	2%	3%	0%	-12%	-15%
O=C1c2ccccc2C2(c3cc(C(F)(F)F)cc(C(F)(F)F)c3)NCCN12 (stereo not given)	-12%	8%	-8%	11%	-13%
CC1CCN(C(=O)/C(=C/c2ccccc2Cl)c2ccccc2)CC1	0%	-1%	6%	16µM*	-18%
CC1CCCN(C(=O)CN2C(=O)NC(C)(c3ccc4ccccc4c3)C2=O)C1 (stereo not given)	x	-2%	13%	-27%	22%
COc1ccc(S(=O)(=O)N2CCCCCC2)cc1NC(=O)CN1C(=O)CNC1=O	x	-2%	2%	-1%	4%
Cc1cc(C(=O)N2CCc3c([nH]c4ccccc34)C2c2cccc(Cl)c2)nn1C (stereo not given)	5µM*	-4%	8%[11.5 µM]	23%	-28%
CC(C)(C)CN1CCN(Cc2cc3ccccc3[nH]2)CC1CCO (stereo not given)	-9%	u	2%	0.65µM*	0%
COc1cc(C(=O)NCCNc2nc3cc(C)ccc3cc2C#N)cc(OC)c1OC	4%	0%	10%	11%	-8%
CCC(c1nc2ccccc2c(=O)n1-c1nc2ccccc2s1)N1C(=O)c2ccccc2C1=O (stereo not given)	20%	7.3µM*	-2%	-50%	0%
SMILES	Mito fusion act	SW480 rereplic	A-T KAP1 phos	MCF10A rereplic	a7 integrin act
COc1ccc(/C(C)=N/OCC(=O)N2CC3(C)CC2CC(C)(C)C3)cc1 (stereo not given)	15%	2%	-3%	-3%	-8%
CCC(=O)N1CCN(c2cc(C)ccc2C)CC1	-1%	-1%	-1%	2%	13%
COC(=O)CN1C(=S)N(Cc2ccccc2)C(=O)C1CC(=O)Nc1ccc(Br)cc1 (stereo not given)	15%	u	4%	18µM*	-30%
N#Cc1c(C(F)(F)F)cc(-c2ccc(Cl)cc2)[nH]c1=O	1%	u	23%	4.6µM*	-11%
CCOc1ccc(S(=O)(=O)O)c2cccnc12	x	-4%	x	8%	x
O=C(COc1ccc(Cl)c(Cl)c1)NN1C(=O)C2C(C1=O)C1C=CC2C12CC2 (stereo not given)	-7%	1µM*	-1%	22%	0%
O=C(Cc1ccc(Cl)cc1)NN1C(=O)c2ccccc2C1=O	-1%	-3%	6%	0%	-15%
Cc1ccc(C(OCC(O)CNCc2ccc(F)cc2)c2ccccc2)cc1 (stereo not given)	-78%	5.2µM*	11%	2.6µM*	-73%
Cc1ccc(-n2[nH]c(C)c(/C=N/n3c(C)nc4ccccc4c3=O)c2=O)cc1	-19%	u	3%	4.6µM*	7%
COc1ccc2c(c1)C(=O)N1[C@H]3c4cc(Br)ccc4OC[C@@H]3[C@H](c3ccccc3)[C@]1(C)C(=O)N2	u	21µM*	15%	4.1µM*	-20%
CCOC(=O)c1c(NC(NC(C)=O)C(Cl)(Cl)Cl)sc2c1CCCC2 (stereo not given)	u	8%	-7%	21µM*	1%
OCCC1CN(Cc2nc(-c3ccccc3)cs2)CCN1CCc1ccccc1 (stereo not given)	-4%	-6%	4%	2.9µM*	-45%
O=C(CSc1nc2ccccc2nc1N1CCCCC1)N1CCN(c2ccccc2)CC1	2%	1%	-2%	4.1µM*	-27%
COc1ccc(CCNC(=O)c2cc(-c3ccccc3)c(N3CCOCC3)s2)cc1OC	x	-1%	x	23%	-17%
Cc1cccc(NC(=O)CSc2nc3ccccc3nc2N2CCCC2)c1	-1%	25%	2%	21µM*	-24%
CC1Cc2ccccc2N1C(=O)CO/N=C/c1ccccc1OC(F)F (stereo not given)	14%	16µM*	4%	3%	-4%
O=C(N/N=C/c1ccccn1)c1cc(Br)ccc1O	-2%	4.1µM*	23%	u	u
Cc1cc(OCC(=O)NCCCN2CCOCC2)c2c(C)cc(=O)oc2c1	1%	25%	-2%	-5%	-20%
N#C/C(=C/c1ccc(-c2ccc(S(N)(=O)=O)cc2)o1)C(=O)Nc1ccccc1	-1%	-1%	13%	28%	-5%
CCOC(=O)CNC(=O)c1cnc(Nc2ccccc2OC)c2ccccc12	15%	-1%	9%	0%	-9%
CC1(C)CC(Cc2ccc(C(=O)c3ccccc3)cc2)N(C(=O)OC(C)(C)C)N1 (stereo not given)	x	x	x	x	12%
